CYP2C19 activ: increases human CYP2C19 enzyme activity; P33261; recombinant CYP2C19, luciferin-H EGE luminescence; hits give high values; 0 = fully inhibited enzyme, 1 = untreated enzyme; activation factor at 5 µM; 96,000 tested, under 10 active; AID 1025;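 active = activation factor of at least 2 at 5 µM in the primary screen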
CYP2C19 inhib: blocks human cytochrome P450 2C19; CYP2C19 Supersomes, luciferin-H EGE luminescence, 30 min; AID 778; P33261; 21% of 96,000 active; inhibition, % at 5 µM;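 active = CYP2C19 inhibition above a set limit at 5 µM in the primary screen, cut at about 50% in these data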
CYP2C9 inh: inhibitors of human CYP2C9; P11712; AID 777; inhibition, % at 5 µM; CYP2C9 Supersomes, luciferin-H conversion, luminescence; 20% of 96,000 active;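 active = blocking of liver enzyme CYP2C9 beyond about 50% at 5 µM, limit read from the data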
Target sequence (P11712 whole entry, looked up): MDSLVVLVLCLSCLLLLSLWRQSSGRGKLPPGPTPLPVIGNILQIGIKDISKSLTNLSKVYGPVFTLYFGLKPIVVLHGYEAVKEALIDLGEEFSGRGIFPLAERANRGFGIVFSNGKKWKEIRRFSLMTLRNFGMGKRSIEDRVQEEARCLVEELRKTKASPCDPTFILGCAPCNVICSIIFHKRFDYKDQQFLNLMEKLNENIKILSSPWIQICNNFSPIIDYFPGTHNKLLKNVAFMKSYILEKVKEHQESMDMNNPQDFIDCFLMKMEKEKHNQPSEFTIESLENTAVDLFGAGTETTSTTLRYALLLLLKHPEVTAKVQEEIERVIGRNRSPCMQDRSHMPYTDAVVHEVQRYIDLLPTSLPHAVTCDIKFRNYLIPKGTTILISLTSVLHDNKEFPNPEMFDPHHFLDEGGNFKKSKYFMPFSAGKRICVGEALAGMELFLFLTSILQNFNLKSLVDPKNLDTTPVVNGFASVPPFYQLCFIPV
CYP2C9 activ: increases human cytochrome P450 2C9 activity; P11712; recombinant CYP2C9, luciferin-H conversion, luminescence; hits give high values; factor 1 = untreated enzyme, 0 = blocked; activation factor at 5 µM; 1.4% of 96,000 active; AID 1024;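 active = activation factor of 2 or more for CYP2C9 at a 5 µM dose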
Numbers stand for hits; - = inactive. Sampled rows, rich in hits. Any-hit rate of the full collection: about 31%.

SMILES | CYP2C19 activ | CYP2C19 inhib | CYP2C9 inh | CYP2C9 activ
CCOc1ccc(N(CC(=O)Nc2cccc(Cl)c2)S(=O)(=O)c2c(C)noc2C)cc1 | - | - | - | -
CCCOc1ccc(C(CC(=O)O)NS(=O)(=O)c2ccc(NC(C)=O)cc2)cc1 (stereo not drawn) | - | - | - | -
O=S(=O)(Nc1cccc2ccccc12)N1CCCC1 | - | 68 | - | -
CC1Cc2ccccc2N1C(=O)CSc1nnc2c(n1)[nH]c1ccccc12 (stereo not drawn) | - | 55 | - | -
COC(=O)C1=C(CSc2nc3ccccc3o2)NC(=O)NC1c1cc(C)ccc1C (stereo not drawn) | - | 77 | 78 | -
Cc1ccc(Nc2nc(N)nc(CN3CCc4ccccc4C3)n2)cc1 | - | 55.0 | 51.7 | -
Cc1ccc(C(=O)Nc2ncc(Cc3ccccc3)s2)o1 | - | - | - | -
COCC(=O)Nc1nc(-c2ccccc2)c(C)s1 | - | 51.7 | - | -
COc1ccc2c(c1)C(C)CC(C)(C)N2C(=O)CSc1ncn[nH]1 (stereo not drawn) | - | 88.2 | 63.9 | -
CC1Cc2ccccc2N1C(=O)CSc1nnc(-c2ccccc2)c(-c2ccccc2)n1 (stereo not drawn) | - | 85 | 100 | -
Oc1c(Br)cc(C2N=C(c3ccccc3Cl)NO2)cc1Br (stereo not drawn) | - | - | - | -
CCCCNC(=O)CSc1nnc(-c2c[nH]c3ccccc23)n1CC1CCCO1 (stereo not drawn) | - | 53 | - | -
COc1ccc(NC(=O)c2ccccc2F)cc1Cl | - | - | - | -
COCCCNc1nc2c(c(=O)[nH]c(=O)n2C)n1CCCc1ccccc1 | - | 70 | - | -
CN(C)C(=O)CSc1nnc2sc3ccccc3n12 | - | - | - | -
CCOC(=O)N1CCC(c2cc(=O)n3[nH]cc(C(=O)OC)c3n2)CC1 | - | - | 61.7 | -
CCC(=O)Nc1ccccc1C(=O)NC1CCCCC1 | - | - | - | -
CNC(=S)N1C2CCC1CC(NC(=O)NC13CC4CC(CC(C4)C1)C3)C2 (stereo not drawn) | - | - | - | -
Cc1ccc(N/C(SCc2ccccc2C)=C(/C#N)C(=O)NCc2ccco2)cc1C | - | - | 80 | -
CCOc1c(S(=O)(=O)N2CCCC2)ccc(Cl)c1Cl | - | 92.7 | - | -
COc1ccccc1NC(=O)CSc1nnc(Cc2ccccc2)o1 | - | - | - | -
CCc1nc(Nc2ccc3c(c2)OCO3)c2oc3ccccc3c2n1 | - | 51.3 | 75.0 | -
COc1ccc(-c2[nH]c(-c3ccccc3)nc2SCC(=O)NCc2ccco2)cc1OC | - | - | - | -
CC(C)c1ccccc1NC(=O)c1cccnc1 | - | - | - | -
CCc1cccc(NC(=O)CSCc2cc(=O)[nH][nH]2)c1 | - | 75 | - | -
SMILES | CYP2C19 activ | CYP2C19 inhib | CYP2C9 inh | CYP2C9 activ
O=C(CSc1nnnn1C1CCCC1)c1ccc2c(c1)OCCO2 | - | - | - | -
Cc1nc(SCC(=O)O)c2oc3ccccc3c2n1 | - | - | - | -
O=C(NCCCn1ccnc1)c1sc2cccc(F)c2c1Cl | - | 96 | 91 | -
O=C(CSc1nnc2sc3ccccc3n12)N1CCN(c2ccccc2)CC1 | - | - | - | 2.8
CC(C)Cn1c(SCc2nc3ccccc3c(=O)[nH]2)nc2ccccc2c1=O | - | 55.1 | 80.4 | -
Cc1c(C(=O)NCCc2ccc3c(c2)OCCO3)oc2ccccc12 | - | 85.8 | 81.6 | -
CSc1ccccc1NC(=O)c1ccc(Br)o1 | - | 57 | - | -
CCN(CC)CCCNc1oc(-c2cccc(Cl)c2)nc1C#N | - | - | - | -
CCOc1ccc2nc(NC(=O)CSc3nnc(-c4ccncc4)n3CC3CCCO3)sc2c1 (stereo not drawn) | - | - | - | -
CC(NC(=O)CCCN1C(=O)c2ccccc2C1=O)c1ccc2c(c1)CCCC2 (stereo not drawn) | - | 83 | 90 | -
COc1ccc(-c2nnc(SCC(=O)N(Cc3ccccc3)C(C)(C)C)o2)cc1OC | - | - | - | -
CCOC(=O)c1c(C2COc3ccccc3O2)csc1NC(=O)c1ccco1 (stereo not drawn) | - | - | - | -
CCOC(=O)CN(C(=O)CSc1nnc2c(n1)[nH]c1ccccc12)c1ccccc1 | - | 81 | - | -
Cc1ccc2[nH]c3c(=O)n(CCC4=CCCCC4)cnc3c2c1 | - | - | - | -
CC1CC(C)CN(C(=O)c2cc3c(s2)CCC3)C1 (stereo not drawn) | - | - | - | -
CCc1nc(N2CCN(Cc3ccc4c(c3)OCO4)CC2)c2oc3ccccc3c2n1 | - | - | 51.4 | -
Cc1noc(C)c1CSc1nc2ccccc2[nH]1 | - | - | - | -
Cc1ccc(C2=N/C(=C\N(C)C)C(=O)O2)cc1 | - | - | - | -
Cc1ccc(-c2nnn(CC(=O)N(c3ccccc3)C(C(=O)NCC3CCCO3)c3ccc(Cl)cc3)n2)cc1 (stereo not drawn) | - | 62 | 88 | -
COc1ccc(CCNC(=S)Nc2cc(C)ccc2C)cc1 | - | 67 | 54 | -
Cc1ccc(-n2nnnc2SCc2ccccn2)cc1C | - | 57 | - | -
c1ccc2c(c1)CCCN2Cc1nnnn1CC1CCCO1 (stereo not drawn) | - | - | - | -
COc1ccc(OC)c(N(CC(=O)Nc2ccc3c(c2)OCCO3)S(C)(=O)=O)c1 | - | 64 | 76 | -
CCn1c(C(=O)NCc2ccccn2)cc2sccc21 | - | 66 | - | -
Cc1nc(N2CCN(C(=O)c3ccco3)CC2)c2c3c(sc2n1)CCC3 | - | 85.6 | 85.6 | -
SMILES | CYP2C19 activ | CYP2C19 inhib | CYP2C9 inh | CYP2C9 activ
Nc1cc(N)nc(SCC(=O)c2ccccc2)n1 | - | - | - | -
Cc1ccc(C)c2[nH]c(=O)c(CCNC(=O)c3ccc(S(=O)(=O)N(C)C)cc3)cc12 | - | - | 59 | -
COc1ccccc1CNC(=O)CCS(=O)(=O)c1ccc2c(c1)CCCN2C(C)=O | - | - | - | -
COC(=O)c1ccc(-c2ccco2)n1Cc1nc(-c2ccc(OC)c(OC)c2)oc1C | - | - | - | -
CCc1nnc(NC(=O)CCN2C(=O)CCC2=O)s1 | - | - | - | -
O=C1CC(N(O)C2CC(=O)N(Cc3ccccc3)C2=O)C(=O)N1Cc1ccccc1 (stereo not drawn) | - | - | - | -
CC(=O)OC(C(=O)NCc1ccc2c(c1)OCO2)c1ccccc1Cl (stereo not drawn) | - | 93 | 54 | -
COc1cc(OC)c(OC)cc1/C=N/NC(=S)NCC1CCCO1 (stereo not drawn) | - | - | 65 | -
CCCOc1ccc(/C=N/NC(=O)c2ccc(Cn3cc([N+](=O)[O-])cn3)o2)cc1 | - | - | - | -
Cn1c(=O)c2sccc2n2c(CCCC(=O)NCc3ccc4c(c3)OCO4)nnc12 | - | 76.8 | - | -
COc1ccc(NC2CC(=O)N(C(C)C)C2=O)cc1 (stereo not drawn) | - | - | - | -
COc1ccccc1-n1cnc2cc(NS(=O)(=O)c3ccc(Br)cc3)ccc21 | - | 98.4 | 99.4 | -
CCOC(=O)Nc1c(C(=O)OC)[nH]c2cccc(OC)c12 | - | - | - | -
CSc1nc(Oc2ccc(=O)n(C)n2)nc(N(C)C)n1 | - | - | - | -
COc1cc(Cn2c(-c3nonc3N)nc3ccccc32)ccc1C | - | - | 74 | -
CCOC(=O)C1CCN(C(=O)CCn2c(=O)[nH]c3ccsc3c2=O)CC1 | - | - | - | -
CC1CN(C(=O)CSc2nnc3c(Cl)cc(Cl)cn23)CC(C)O1 (stereo not drawn) | - | - | - | -
